# Laboratory results reported in PubChem BioAssay AID651812 (National Center for Advancing Translational Sciences (NCATS), 2012).
# Hit rate of the full screen: of about 2,100 compounds, about 650 (31%) were called active. Inconclusive results (about 16%) are left out. The call rests on the fitted dose curve; in most records, active means well fitted inhibition curve with a large enough effect; inconclusive means small, poorly fitted or top-dose-only effect; inactive means flat fitted curve, though single readings scatter. The list shows a part of the results. Where a call stands in place of a potency, no number is given.
# Assay: qHTS for inhibitors of Vif-A3G interactions: Cherry picks; further: nearly all actives have a fitted effect of over 80% in size
# Conditions: HeLa A3G-eYFP + Vif (tagged APOBEC3G with the HIV-1 protein that degrades it), 24 h; Potency: eYFP fluorescence increase; series mostly up to 36.9 µM
# Method in brief: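 HeLa cells stably expressing A3G-eYFP and Vif, cultured overnight then exposed to compounds at several concentrations for 24 hours at 37 C, 5% CO2; cellular yellow fluorescence (488 nm ex, 500-530 nm em) imaged on Acumen, MG132 positive control.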
# Potency means the concentration at half of the fitted maximal effect.
row,Compound,Potency
1,CN(C)c1ccc(/C=C/c2ccnc3ccc(N)cc23)cc1,18.4 µM (active)
2,Cc1cc2nc3c(=O)n(C4CCCCC4)c(=O)[nH]c3nc2cc1N,16.4 µM (active)
3,CCCN1C(=O)C(Cc2nc3ccccc3c(=O)n2CC)c2cc(Br)ccc21 (stereo not drawn),inactive
4,O=C(/C=C/c1ccccc1)Nc1ncn[nH]1,inactive
5,CC(C)CN(CC(C)C)c1ccc(/C=C/c2ccnc3ccccc23)cc1,23.1 µM (active)
6,O=C1NC(c2cccc(Cl)c2)Nc2ccccc21 (stereo not drawn),inactive
7,COc1ccc(OC)c(/C=C/c2nc3ccccc3[nH]c2=O)c1,18.4 µM (active)
8,Cc1ccc(C2=NN(C(=O)c3cccs3)C(c3ccccc3O)C2)cc1 (stereo not drawn),inactive
9,N#Cc1ccc(-c2ccco2)nc1SCc1ccccc1,inactive
10,CC1(C)Cc2c(sc3ncnc(NNC(=S)NCc4ccccc4)c23)CO1,inactive
11,Cc1c(C(=O)C(=O)N2CCCc3ccccc32)c2ccccc2n1C,inactive
12,N#C/C(=C\c1ccc(N2CCOCC2)o1)C(=O)NCCc1ccccc1,23.1 µM (active)
13,O=C(OCc1ccccc1)c1ccc(NCc2cc(O)ccc2O)cc1,inactive
14,CN(C)c1ccc(/C=C/c2nc3ccccc3c(=O)n2CCO)cc1,18.4 µM (active)
15,Cc1ccc(NC(=O)c2ccc(NCc3ccco3)c([N+](=O)[O-])c2)cc1Cl,18.4 µM (active)
16,COc1cc(OC)c(/C=C/c2ccc3ccccc3[n+]2C)c(OC)c1,10.3 µM (active)
17,Cc1ccc(NC(=O)c2ccc(NCC3CCCO3)c([N+](=O)[O-])c2)cc1Cl (stereo not drawn),16.4 µM (active)
18,Cc1ccccc1OCC(=O)N/N=C/c1ccc(N(C)C)cc1,inactive
19,O=c1[nH]c2ccccc2nc1/C=C/c1ccc(F)cc1,14 µM (active)
20,CCOc1ccc(-c2cc(C(=O)N/N=C(\C)c3cccnc3)c3ccccc3n2)cc1,inactive
21,CCC(=O)NC(c1ccc(OC)cc1)c1c(O)ccc2ccccc12 (stereo not drawn),inactive
22,O=c1[nH]c2cc(Br)cnc2nc1/C=C(\O)c1ccc(F)cc1,13 µM (active)
23,COc1ccc(C(=O)N/N=C/c2ccccc2OC(=O)c2ccccc2)cc1,inactive
24,Cc1ccc(/C=N/NC(=O)CCCOc2ccc(Cl)cc2Cl)cc1,inactive
25,O=C(NCc1ccco1)C1Cc2c(-c3cccc(F)c3)ccnc2O1 (stereo not drawn),inactive

row,Compound,Potency
1,CO/N=C\CC(=O)Nc1ccc(Cl)c(Cl)c1,inactive
2,CCOC(=O)c1ccc(NC(=O)Cn2ncc(Cl)c(Cl)c2=O)cc1,inactive
3,COc1cc(/C=C2/SC(=S)N(Cc3ccccc3)C2=O)cc(OC)c1O,inactive
4,CCSc1nnc(-c2sc3nnc(-c4ccccc4)c(-c4ccccc4)c3c2N)o1,10.3 µM (active)
5,Cc1cccc(-n2c(N)c(-c3nc4ccccc4n3C)c3nc4ccccc4nc32)c1,inactive
6,COc1cc(CCC(=O)Nc2nnc(C)s2)cc(OC)c1OC,inactive
7,Cc1ccc2nc(/C(C#N)=C/c3ccc(-c4ccc(F)cc4F)o3)[nH]c2c1,23.1 µM (active)
8,CCOC(=O)c1[nH]c(C)c(C(=O)Nc2ccccc2F)c1C,inactive
9,O=C(/C(=C/c1ccc(Cl)cc1)c1nc2ccccc2[nH]1)c1cccs1,inactive
10,N#Cc1cccc(NC(=O)CSc2ccc3c4c(cccc24)C(=O)c2ccccc2-3)c1,6.51 µM (active)
11,CCc1ccc(N=Nc2ccc(O)c3[nH]cnc23)cc1,13 µM (active)
12,Cn1c(=O)c2cc(NC(=O)Cc3cccc4ccccc34)ccc2n1-c1ccccc1,inactive
13,O=[N+]([O-])c1ccc(C2=Nc3cc(Cl)ccc3OC2)cc1,29.1 µM (active)
14,N#Cc1ccc(/C=C\c2nccc3c2[nH]c2ccccc23)cc1,14 µM (active)
15,CCc1ccc2nc(N(CCCN(C)C)C(=O)c3ccc(S(=O)(=O)N(C)C4CCCCC4)cc3)sc2c1,inactive
16,Cc1cc(N2CCN(Cc3cn(C)nc3-c3ccccc3F)CC2)cc(C)n1,inactive
17,Fc1cccc(Cc2c(-c3ccco3)nc3ccc(Br)cn23)c1,inactive
18,O=C(NNc1ncc(C(F)(F)F)cc1Cl)c1c(Cl)cccc1Cl,inactive
19,CC(=O)/C(=C\N(C)C)Sc1ccc(Cl)cc1,inactive
20,O=[N+]([O-])c1ccccc1C=NNC(=S)NN=Cc1ccccc1[N+](=O)[O-],inactive
21,C[n+]1cc(C(=O)N2CCCCC2)ccc1/C=C/c1c[nH]c2ccccc12,14 µM (active)
22,COc1ccc(Cn2c(C)nc3c(c2=O)c2nc4ccccc4nc2n3Cc2ccco2)cc1,5.8 µM (active)
23,CCOc1ccc(S(=O)(=O)NCc2ccccn2)cc1NC(=O)c1ccccc1,inactive
24,COc1ccc(NC(=O)C2(C)Cc3c(-c4cccc(NC(C)=O)c4)ccnc3O2)cc1 (stereo not drawn),inactive
25,O=C(NCc1ccccc1)c1cccc2c1C(=O)c1ccc(/C=C/c3ccccc3)cc1S2(=O)=O,18.4 µM (active)

row,Compound,Potency
1,CC(=O)n1cc(/C=N/NC(=O)c2sc(C)nc2C)c2ccccc21,inactive
2,COC(=O)C1=C(C)NC2=C(C(=O)CC(c3cccs3)C2)C1c1ccsc1 (stereo not drawn),inactive
3,CC(C)=CCn1c2ccc(NC(=O)NCc3ccc(F)cc3)cc2c(=O)n1C,inactive
4,Cc1[nH]c2ccccc2c1/C=N/NC(=O)c1cc(-c2ccncc2)nc2ccccc12,inactive
5,Cc1cc(C)c(/C=C2\C(=O)Nc3ccccc32)[nH]1,18.4 µM (active)
6,CN1C(=O)/C(=C/c2ccccc2OCc2ccc(F)cc2)N(C)C1=S,23.1 µM (active)
7,Cc1cccc(CS(=O)(=O)c2ncc(Cl)c(C(=O)Nc3c(C)cccc3C)n2)c1,inactive
8,CCN(CC)c1ccc(NC(=O)c2ccc(=O)[nH]c2)cc1S(=O)(=O)Nc1ccc(OC)cc1,inactive
9,Cc1ccc(S(=O)(=O)CCSc2nc(C)cc(C(F)(F)F)c2C#N)cc1,14 µM (active)
10,O=C(CCc1ccccc1)Nc1ccc(Cl)cn1,inactive
11,O=C(/C=C/c1ccncc1)c1cc(Cl)ccc1O,inactive
12,CCOC(=O)Nc1ccc2c3c(cccc13)-c1ccccc1-2,inactive
13,COC1=C/C(=C/c2c(N)n3nc(-c4ccc(C)cc4)sc3nc2=O)C=CC1=O,14.6 µM (active)
14,Cc1cnc(NC(=O)CC(C)c2ccccc2)s1 (stereo not drawn),inactive
15,COc1ccc2[nH]cc(/C=C/c3cc[n+](C)cc3)c2c1,13 µM (active)
16,Cc1ccc(-c2nc3ccccc3o2)cc1NC(=S)NC(=O)/C=C/c1ccco1,inactive
17,CN(C)CCNc1ccc2ncn3c4ccc(O)cc4c(=O)c1c23,20.6 µM (active)
18,COC(=O)c1c(N2C(=O)[C@H]3[C@@H](C2=O)[C@]2(C(=O)Nc4c(C)cccc42)N2CCC[C@@H]32)sc(C)c1C,inactive
19,CCOc1ccc(C(=O)C(CCC(CN(C)C)C(=O)c2ccc(OCC)cc2)CN(C)C)cc1 (stereo not drawn),inactive
20,COc1ccc(OCCCC(=O)N2CCN(S(=O)(=O)c3cccc(F)c3)CC2)cc1,inactive
21,O=C(COc1ccc(C(=O)c2ccccc2)cc1)NCc1ccc(F)cc1,inactive
22,CN(C)CCN(C(=O)/C=C/c1cccs1)c1nc2c(F)cc(F)cc2s1,inactive
23,COc1cc(Br)c(/C=C(\C#N)c2nc3ccccc3[nH]2)cc1OC,18.4 µM (active)
24,COc1ccc(NC(=O)C2(C)Cc3c(-c4cccc(C(N)=O)c4)ccnc3O2)cn1 (stereo not drawn),inactive
25,COc1ccc(/C=C2/CSC/C(=C/c3ccc(OC)c(OC)c3)C2=O)cc1OC,inactive

row,Compound,Potency
1,Cc1ccc(C(=O)CSc2nc(-c3ccccc3)ccc2C#N)cc1,18.4 µM (active)
2,N=C1C(c2nc3ccccc3[nH]2)=C(O)CN1c1ccccc1,inactive
3,CC(C)(C)c1ccc(Cn2c(=O)cnc3ccccc32)cc1,inactive
4,CCOC(=O)N1CCN(c2c(NCc3ccc(F)cc3)c(=O)c2=O)CC1,inactive
5,Cc1ccc2nc(C)c(C(=O)NN=C3CCCCCC3)n2c1,inactive
6,Cc1ccc(NC(=O)/C=C/c2ccc([N+](=O)[O-])s2)c(C)c1,5.8 µM (active)
7,N#C/C(=C\c1ccc(-c2ccc(C(=O)O)cc2)o1)c1nc2ccccc2[nH]1,4.61 µM (active)
8,CCN(CC)c1nc(C=Cc2ccc(N(C)C)cc2)c2nccnc2n1,2.06 µM (active)
9,COc1ccc(-c2cc(C(F)F)n3ncc(C(=O)N4CCc5ccccc54)c3n2)cc1,inactive
10,COC(=O)Cn1c(C)c(/C=C/c2cc[n+](C)cc2)c2ccccc21,13 µM (active)
11,COCCCN(C(C)=O)c1nc(-c2ccc(OC)cc2)cs1,inactive
12,O=C(N/N=C/c1ccc2c(c1)OCO2)c1cc(-c2ccco2)nc2ccccc12,inactive
13,CC[n+]1ccccc1/C=C/c1ccc(N(C)C)cc1,18.4 µM (active)
14,Cc1ccc(S(=O)(=O)N2CCCCC2CCNC(=O)C(=O)NCc2ccco2)cc1 (stereo not drawn),inactive
15,CN1/C(=C\C=C2/SC(=S)N(CC(=O)O)C2=O)C(C)(C)c2ccccc21,1.3 µM (active)
16,O=C(c1cc([N+](=O)[O-])ccc1N1CCCCC1)N1CCc2ccccc21,inactive
17,Cc1ccc(C(=O)c2cc([N+](=O)[O-])ccc2N2CCN(C)CC2)cc1,inactive
18,COC(=O)c1ccc(NC(=O)CC2Nc3cc(C)c(C)cc3NC2=O)cc1 (stereo not drawn),23.1 µM (active)
19,C=CCn1c(O)c(N=NC(=O)CNC(=O)c2ccco2)c2ccccc21,inactive
20,COc1cccc(C2=CC(c3cccs3)n3nnnc3N2)c1 (stereo not drawn),inactive
21,CCC1CCCCN1CCCNC(=O)c1ccc2c(c1)N(Cc1ccccc1F)C(=O)c1ccccc1S2(=O)=O (stereo not drawn),inactive
22,O=C(Cn1cnc2c(cnn2-c2ccc(F)cc2)c1=O)NCc1ccco1,inactive
23,CCN(CC)c1ccc(/C=N/N=C(N)N)c(O)c1,inactive
